# PubChem BioAssay
# Measured potencies and affinities stand elsewhere. Values without a mark were called inactive.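 Rule for the calls: active = signal drop whose fitted half-maximal concentration is at most twice the top valid dose, in every test run; inconclusive = mixed calls across runs, poor fit, or flat 30 to 70% inhibition; inactive = wrong direction, flat within 30%, or potency beyond limit.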
# Assay: RMG-1 ovarian cancer cell viability loss – cherry-pick, dose response (AID 687029);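 note: cells exposed to compound for 96 hours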
# Conditions: RMG-1 viability, CellTiterGlo ATP luminescence, 96 h; series mostly up to 35 µM; activity change, negative = inhibition: at the top concentration
row,SMILES,"activity change, negative = inhibition"
1,C[C@H]1CCCCO[C@H](CN(C)C(=O)C2CCCCC2)[C@@H](C)CN([C@@H](C)CO)C(=O)c2cc(NC(=O)Nc3ccc(F)cc3)ccc2O1,8.37%
2,COc1ccc(S(=O)(=O)N(C)C[C@H]2OCCCC[C@H](C)Oc3ccc(NS(=O)(=O)c4ccc(F)cc4)cc3C(=O)N([C@@H](C)CO)C[C@@H]2C)cc1,13.6%
3,C[C@@H]1CN([C@H](C)CO)C(=O)c2cc(NC(=O)Nc3ccc(C(F)(F)F)cc3)ccc2O[C@@H](C)CCCCO[C@@H]1CN(C)C(=O)c1ccccc1,5.51%
4,Cc1nc(SCC(=O)Nc2nc3ccccc3s2)c(C#N)c(C)c1C,28.5%
5,CC(=O)Nc1ccc(S(=O)(=O)c2ccnc3cc(Cl)ccc23)cc1,31.9%
6,C[C@H](CO)N1C[C@H](C)[C@@H](CN(C)C(=O)C2CCCCC2)OCCCC[C@H](C)Oc2ccc(NS(=O)(=O)c3ccc(Cl)cc3)cc2C1=O,17.1%
7,Cc1ccc(S(=O)(=O)N(C)C[C@@H]2Oc3cc(C#Cc4ccncc4)ccc3S(=O)(=O)N([C@H](C)CO)C[C@H]2C)cc1,-2.44%
8,CN1c2ccc(-c3ccccc3)cc2[C@H]2[C@H](CCN2C(=O)NC2CCCCC2)[C@@H]1CO,19.6%
9,COc1ccc(CN(C)C[C@H]2OCCCC[C@@H](C)Oc3ccc(NC(=O)Nc4ccc(F)cc4)cc3C(=O)N([C@@H](C)CO)C[C@@H]2C)cc1,0.784%
10,COc1cccc(S(=O)(=O)N2C[C@@H]3N[C@H](C2)C3c2ccc(/C=C/c3ccccc3)cc2)c1 (stereo not given in full),18.7%
11,O=C(/C=C/c1ccccc1)Nc1cccc(C(=O)O)c1,18%
12,CO[C@@H]1CN(C)C(=O)c2cc(NC(=O)c3ccc(-c4ccccc4)cc3)ccc2OC[C@H](C)NC[C@H]1C,8.56% [at 30 µM]
13,C[C@@H]1CN([C@H](C)CO)C(=O)c2cc(NC(=O)NC3CCCCC3)ccc2O[C@@H](C)CCCCO[C@H]1CN(C)Cc1ccc(C(F)(F)F)cc1,8.13%
14,Cc1cc(NC(=O)CCCS(=O)(=O)c2nc(-c3cccs3)cc(C(F)(F)F)n2)no1,40.7%
15,COc1ccc(S(=O)(=O)Nc2ccc3c(c2)CC(=O)N([C@@H](C)CO)C[C@@H](C)[C@@H](CN(C)Cc2ccc(-c4ccccc4)cc2)O3)cc1,-50.9%
16,O=C(C1CC1)N1C[C@@H]2N[C@H](C1)C2c1ccc(-c2ccccc2F)cc1 (stereo not given in full),24%
17,COc1ccc(S(=O)(=O)Nc2ccc3c(c2)C(=O)N([C@H](C)CO)C[C@H](C)[C@H](CN(C)Cc2ccc(C(F)(F)F)cc2)OCCCC[C@H](C)O3)cc1,7.38%
18,O=C(CCCN1C(=O)/C(=C/c2cccc(Br)c2)SC1=S)Nc1ccccn1,25.9%
19,Oc1ccc(Cc2ccccc2)c2cccnc12,-14.2%
20,Cc1ccc2cccc(NS(=O)(=O)c3ccccc3)c2n1,17.5%

row,SMILES,"activity change, negative = inhibition"
1,Cc1ccc(S(=O)(=O)N(C)C[C@@H]2Oc3cc(C#Cc4ccncc4)ccc3S(=O)(=O)N([C@H](C)CO)C[C@@H]2C)cc1,3.4%
2,Cc1ccc(S(=O)(=O)Nc2ccc3c(c2)nc(CCN2CCCC2)n3C)cc1,17.9%
3,C[C@@H]1CCCCO[C@H](CN(C)Cc2ccc(C(F)(F)F)cc2)[C@H](C)CN([C@@H](C)CO)C(=O)c2cc(NS(=O)(=O)c3ccc(F)cc3)ccc2O1,19.4%
4,Cc1ccc(S(=O)(=O)Nc2ccc3c(c2)CC(=O)N([C@@H](C)CO)C[C@H](C)[C@@H](CN(C)C(=O)Nc2ccc(C(F)(F)F)cc2)O3)cc1,15.3%
5,O=C(NCCc1ccccc1)c1ccc2c(c1)OCCCO2,41%
6,CC(C)CC#Cc1ccc2c(c1)O[C@H](CN(C)Cc1ccc(C(=O)O)cc1)[C@@H](C)CN([C@H](C)CO)S2(=O)=O,9.8%
7,O=S(=O)(c1ccccc1F)N1CC[C@@H]2[C@H]1c1cc(-c3cccc(F)c3)ccc1N[C@@H]2CO,23.8%
8,O=C1/C(=C/c2ccccc2F)SC(=S)N1CC(=O)N1CCCCC1c1cccnc1 (stereo not given),18.3%
9,C[C@H](CO)N1C[C@H](C)[C@@H](CN(C)Cc2ccc(Cl)c(Cl)c2)Oc2ccc(NS(=O)(=O)c3ccccc3)cc2CC1=O,2.06%
10,O=C(Nc1ccc(F)cc1)N1CCCCN2[C@@H](CO)[C@@H](c3ccc(C#Cc4ccccc4)cc3)[C@@H]2C1,17%
11,CCN(CC)CCCNc1nc2ccccc2c2[nH]c3ccc(OC)cc3c12,57.4%
12,C[C@@H]1CN([C@H](C)CO)C(=O)c2cc(NC(=O)Nc3ccccc3)ccc2O[C@@H](C)CCCCO[C@@H]1CN(C)Cc1ccc(C(F)(F)F)cc1,-51.6%
13,Cc1ccc(-c2csc(NC3OC(=O)c4ccccc43)n2)cc1 (stereo not given),20.6%
14,COc1cc(/C=C2\SC(=S)N(CCC(=O)N3CCCCC3)C2=O)cc(OC)c1OC,35.3%
15,Cc1ccccc1S(=O)(=O)N1CC[C@@H]2[C@H](CO)Nc3ccc(-c4cccc(F)c4)cc3[C@@H]21,17.6%
16,CN(C)CCN(C(=O)/C=C/c1cccs1)c1nc2c(F)cc(F)cc2s1,48.7%
17,Cc1noc(C)c1S(=O)(=O)Nc1ccc2c(c1)C(=O)N([C@H](C)CO)C[C@H](C)[C@@H](CN(C)C(=O)Nc1ccc(C(F)(F)F)cc1)OCCCC[C@H](C)O2,4.26%
18,Cc1ccc(S(=O)(=O)Nc2ccc3c(c2)C(=O)N([C@@H](C)CO)C[C@@H](C)[C@H](CN(C)Cc2ccc(C(F)(F)F)cc2)OCCCC[C@H](C)O3)cc1,13.3%
19,COc1ccccc1C#Cc1ccc2c(c1)O[C@H](CN(C)Cc1cccnc1)[C@H](C)CN([C@@H](C)CO)S2(=O)=O,14.4%
20,Cc1cc(C)c2sc(NNC(=O)c3ccc(S(=O)(=O)N4CCc5ccccc5C4)cc3)nc2c1,44.3%
